The campaign covered roughly 6,200 compounds. About 2,900 (47%) were called active. Cut-off read from the data, not from the text of the source: active = inhibition above about 50%; inactive = the rest. So high a share suggests a set chosen from earlier hits. This is one part of the list.
test: Mycobacterium tuberculosis growth inhibition, primary screen (AID 1259343); settings: inhibition: at 10 µM, hits give high values; outcome: 10 uM

Compound | inhibition
CC(NC(=O)c1cc(Cl)ccc1F)c1ccc(Cl)s1 (configuration not stated) | 41.4% (inactive)
NS(=O)(=O)c1ccc(N2CCN(c3cccc(Cl)c3)CC2)nc1 | 52.9% (active)
CCc1ccc(S(=O)(=O)N2CCC(CO)(Cc3ccc(OC)cc3)CC2)s1 | 15.3% (inactive)
O=C(CSCc1ccncc1)Nc1ccc(-c2cncnc2)cc1 | 89.9% (active)
O=C1c2ccccc2C(=O)c2c1oc1c3c(ccc21)OCN(C1CCCC1)C3 | 99.5% (active)
COc1ccc(CC(=O)Nc2cc(C)nn2-c2nc(C)cc(=O)[nH]2)cc1OC | 99% (active)
COCCCNc1ncnc2c1c(-c1ccccc1)cn2-c1ccc(F)cc1 | 98.3% (active)
O=c1c(-c2ccc(O)cc2)coc2cc(O)cc(O)c12 | 50.5% (active)
CC(C)c1ccc(Nc2cc3c(cn2)cc(-c2cccnc2)n3C)cc1 | 47.9% (inactive)
COc1ccc(-c2c(NC(=O)c3ccco3)oc3c(C)cccc3c2=O)cc1 | 19.2% (inactive)
Cc1ccc(C)c2c(C)c(C(=O)NCC3(C)CCCO3)oc12 (configuration not stated) | 38.4% (inactive)
O=S(=O)(c1cc(Cl)cc(Cl)c1O)N1CCOCC1 | 19.4% (inactive)
CCc1c(C)nc(-n2nc(C)cc2NC(=O)c2ccccc2)[nH]c1=O | -16.5% (inactive)
O=C(c1cccs1)C1CCCN(Cc2nc(COc3ccccc3)no2)C1 (configuration not stated) | 83.9% (active)
O[C@@H]1CNCC[C@H]1CNCc1cccc(Oc2cccc(C(F)(F)F)c2)c1 | 9.4% (inactive)
O=S(=O)(Nc1ccc2c(c1)CCC2)c1ccc(F)cc1 | -4.64% (inactive)
CCn1cnc2cc(-c3ccc(Cl)cc3)sc2c1=O | 29.3% (inactive)
CN(Cc1ccc(F)cc1F)C(=O)NCc1ccccc1 | 93% (active)
C=C(C)Cn1c(SCCCC)nc2c1c(=O)[nH]c(=O)n2C | -35.9% (inactive)
Clc1ccc(NN=C2CCN(Cc3ccccc3)CC2)cc1 | 94.7% (active)
Cc1ccc(-c2nc(C)sc2CC(=O)NC(C)C2CC2)cc1 (configuration not stated) | 33.3% (inactive)
CCCc1cc(=O)[nH]c(-n2nc(C)cc2NC(=O)CC)n1 | 100% (active)
CCc1cc(=O)[nH]c(-n2nc(C)cc2NC(=O)/C=C/c2ccc3c(c2)OCO3)n1 | 100% (active)

Compound | inhibition
CN(C(=O)CSc1nc2sc3c(c2c(=O)n1C)CCCC3)C1CCCCC1 | 18.9% (inactive)
CCN(CC)c1ccc2cc(-c3csc(N/N=C\c4ccc(OC)cc4)n3)c(=O)oc2c1 | 25.9% (inactive)
COc1ccc(N2CN=C3SCC(=O)N3C2)cc1 | 95.9% (active)
CCCCOc1ccc(C(=O)Nc2cc(C)nn2-c2nc(C)cc(=O)[nH]2)cc1 | 101% (active)
c1ccc(COc2ccc3c(C4CC4)noc3n2)cc1 | 76.3% (active)
Cc1cc(=O)[nH]c(-n2nc(C)cc2NC(=O)C2c3ccccc3Oc3ccccc32)n1 | 100% (active)
COc1ccc(Br)c(Cn2c(C)c(C(=O)NCc3ccccc3C(F)(F)F)sc2=O)c1 | 58.8% (active)
CC(NS(=O)(=O)c1ccccc1C#N)c1ccc(-n2ccnc2)cc1 (configuration not stated) | -48.9% (inactive)
Brc1cc2c(cc1Cn1nnc(-c3cccs3)n1)OCO2 | -19.9% (inactive)
O=C(Cc1cc(-c2ccc(Cl)cc2)on1)NCCC1=CCCCC1 | 37.4% (inactive)
CCc1sc(C(=O)OCC(=O)N(C)CC(=O)Nc2ccc(C)cc2)cc1C | -39.5% (inactive)
C(=C\c1cccc(N2CCNCC2)c1)/c1ccccc1 | 90.8% (active)
CN(Cc1cc(-c2ccncc2)no1)Cc1ccc(Cl)s1 | 54.1% (active)
COc1ccc(-c2cnc(CN(C)c3ccccc3F)o2)cc1 | 83.9% (active)
Cc1nonc1C(=O)N1CCCC(C(=O)c2ccc(Oc3ccccc3)cc2)C1 (configuration not stated) | 13.8% (inactive)
CC(=O)c1ccc(OCCOc2ccc(C#N)cc2)cc1 | 101% (active)
CC(NCc1cn(C)nc1-c1ccc(Oc2ccccc2)cc1)c1ccccc1 (configuration not stated) | 70.8% (active)
O=C(NCCc1ccc(Cl)s1)c1ccc(Cl)o1 | 79.6% (active)
O=C(/C=C/c1ccc([N+](=O)[O-])s1)Nc1nnc(C2COc3ccccc3O2)o1 (configuration not stated) | 101% (active)
Cc1ccc(-n2cc(-c3ccccc3)c3c(NCCCO)ncnc32)cc1 | 24.3% (inactive)
Ic1ccc(OCCN2CCc3ccccc3C2)cc1 | 46.5% (inactive)
CCCc1cc(=O)[nH]c(-n2nc(C)cc2NC(=O)Cc2cccc3ccccc23)n1 | 100% (active)
O=C1c2ccccc2-c2nn(CN3CCN(c4ccccc4)CC3)c3cccc1c23 | 31.3% (inactive)

Compound | inhibition
CCn1nc(NC(C)=O)c2cc3ccc(C)cc3nc21 | -33.9% (inactive)
O=C(Nc1cccc2cccnc12)N1CCCC1C1CCCC1 (configuration not stated) | 27.2% (inactive)
COc1cc(COc2ccc(NC(C)=O)cc2)c(OC)cc1Br | 19.7% (inactive)
N#Cc1cccc(S(=O)(=O)Oc2ccc(F)c(F)c2)c1 | 100% (active)
C=C(C)CNC(=S)NN=CC1=CCC2CC1C2(C)C (configuration not stated) | 23% (inactive)
O=S(=O)(c1ccc(Cl)s1)N1CCCc2cccc(O)c21 | 43.4% (inactive)
CC(C)(C)c1cc(=O)n2[nH]cc(-c3ccc(Cl)cc3)c2n1 | 32.1% (inactive)
CCCCCCOc1ccc(C(=O)NNS(=O)(=O)c2ccc(C(=O)OC)cc2)cc1 | 94.8% (active)
CC(=O)c1ccc(OCc2cc(C(=O)N(C)Cc3ccon3)no2)cc1 | 80.4% (active)
O=C(O)c1cnc(/C=C/c2cc(Br)cs2)s1 | -34.7% (inactive)
COc1cc(C=NN=c2sc3ccccc3n2C)cc(OC)c1O | 68.8% (active)
CCn1c(O)c(C=NC2CCCCCC2)c(=O)n(CC)c1=S | 102% (active)
CCCc1cc(=O)[nH]c(-n2nc(C)cc2NC(=O)Cc2ccccc2)n1 | 99.9% (active)
O=[N+]([O-])c1ccc(CON=Cc2ccc(Cl)cc2Cl)cc1 | -5.39% (inactive)
Cc1cc(C(=O)Nc2ccn(-c3ccccc3)n2)c(C)o1 | 59.6% (active)
O=c1cc(C(F)(F)F)c2ccc(OS(=O)(=O)c3ccc(F)c(F)c3)cc2o1 | 1.62% (inactive)
CN(C)CCCNc1ncnc2c1c(-c1ccccc1)cn2-c1ccc(Br)cc1 | 97.2% (active)
Cc1ccc(-c2n[nH]c(=S)c3ccccc23)cc1 | 32.5% (inactive)
C[C@@H]1[C@H]2C[C@@H](C[C@H]1NC(=O)c1ccc(Nc3cccc(C(F)(F)F)c3)nc1)C2(C)C | 6.48% (inactive)
N#Cc1ccc(CON=Cc2ccccc2OC(F)F)cc1 | 52.2% (active)
c1ccc(Cn2nnc3c(Sc4ncco4)ncnc32)cc1 | 68.9% (active)

— PubChem BioAssay AID1259343 (VanderVen Lab, College of Veterinary Medicine, Cornell …, 2017)
